Results filed as inconclusive are left out. Entries that show only a call come without a potency. The source made the active and inactive calls. Calls follow the shape of the dose curve; as a rule, active = well fitted curve in the direction sought with a large enough effect; inconclusive = small, poorly fitted or top-dose-only effect, or another doubt; inactive = no such curve, though single readings can be large; an effect the other way counts as inactive or inconclusive.
System: not listed separately
Assay: qHTS for Inhibitors of the Aldehyde Dehydrogenase Family (ALDH1A2, ALDH1A3, ALDH2, ALDH3A1) (AID 2061307); also: nearly all actives have a fitted effect of over 50% in size; as to potency: test system not described further here
Settings: ALDH inhibition qHTS; series mostly up to 50.3 µM
Potency is read from the fitted curve at half-maximal effect.

Structure (SMILES)	Potency
Cc1ccc(OCCn2c3c(c4ccccc42)CN(C(=O)C2CCCCC2)CC3)cc1	1.59 µM (active)
Cc1cc(-c2nnc3n2CCCCC3)c(C)n1-c1cccc2ccccc12	inactive
Nc1nccc(-c2c(-c3ccc(F)cc3)ncn2C2CCCCC2)n1	inactive
Cc1csc(CN(C)c2ncnc3ccc(-c4ccc5c(c4)OCO5)cc23)n1	0.201 µM (active)
N#Cc1c(-c2ccc(Br)cc2)no[n+]1[O-]	7.98 µM (active)
c1csc(CNc2ccc(N3CCOCC3)cc2)c1	inactive
CCCCN1C(=O)c2ccccc2NC1c1ccc(OC)c(COc2ccc(NC(C)=O)cc2)c1 (stereo not given)	7.12 µM (active)
C=C1[C@@H](OC(C)=O)CC[C@@]2(C)[C@@H](OC(C)=O)[C@H](OC(C)=O)C3=C(C)C[C@H](OC(=O)C(C)CC)[C@@H]([C@@H](OC(C)=O)[C@H]12)C3(C)C (stereo not given in full)	inactive
O=C([C@@H]1CCCN(c2ccc3[nH]c(C4(n5cc(Cl)cn5)CC4)nc3n2)C1)N1CCCC1	inactive
CC(C)(Nc1nc(-c2ccccc2C(F)(F)F)nc2ccccc12)c1ccc(-c2cccc(C(F)(F)F)c2)cc1	inactive
COc1ccc(C2Oc3ccccc3C(=O)N2Cc2ccccc2)cc1COc1ccc(NC(C)=O)cc1 (stereo not given)	0.283 µM (active)
COc1ccc(C2Nc3ccccc3C(=O)N2Cc2ccc(CNC(=O)CO)cc2)cc1COc1ccc(NC(C)=O)cc1 (stereo not given)	4.49 µM (active)
Cc1ccc(CN(C)c2ncnc3ccc(-c4ccc(C#N)n4C)cc23)o1	3.16 µM (active)
Cc1ccc2nc3sc(C(=O)N4CCCCC4)cc3cc2c1	11.3 µM (active)
c1nc(NCC2CC2)c2cc(-c3ccc4c(c3)OCO4)ccc2n1	inactive
O=C1Nc2ccccc2/C1=C/c1cccc(C(=O)O)c1	2.24 µM (active)
COc1ccc(C2Nc3ccccc3C(=O)N2Cc2ccncc2)cc1COc1ccc(NC(C)=O)cc1 (stereo not given)	3.57 µM (active)
COc1ccc(C2Nc3ccccc3C(=O)N2Cc2ccc(-c3ccccc3)cc2)cc1COc1ccc(NC(C)=O)cc1 (stereo not given)	1.79 µM (active)
COc1ccc(C2=Nn3c(nnc3-c3ccccc3OC)SC2)cc1	2.01 µM (active)
Cc1ccc(-c2cnn(CC(=O)NCCc3ccccc3)c(=O)c2)cc1	12.7 µM (active)

Structure (SMILES)	Potency
Cc1ccc(N[S+](=O)([O-])c2cc3c(cc2Cl)NC(=O)CO3)cc1Br	10.1 µM (active)
CN(C)c1ccc(C(=O)NCC(=O)OC(C(=O)Nc2cc(C(F)(F)F)ccc2Cl)c2ccccc2)cc1 (stereo not given)	inactive
Nc1ccc(Nc2cc(O)c3ncccc3c2)cc1	inactive
CC(=O)Nc1sc2c(c1-c1nc3ccccc3s1)CN(C(C)C)C2	inactive
Cc1ccc(NC(=O)CN2C(=O)N/C(=C\c3cccn3-c3ccc(C(=O)O)cc3)C2=O)cc1	inactive
NC(=O)C1CCN(c2nccc(-c3ccc4c(c3)OCCCO4)n2)CC1	inactive
NC(=O)C1CCN(c2nc(-c3cc4ccccc4o3)cs2)CC1	2.83 µM (active)
CNC(=O)C1CCN(c2nc(-c3ccc(Br)cc3)cs2)CC1	12.6 µM (active)
N#Cc1cccnc1SC1=NS(=O)(=O)c2ccccc21	0.891 µM (active)
N#Cc1nc(Nc2ccccc2)nc(NC2CCCCC2)n1	0.708 µM (active)
CN1C(=O)Cc2cc([S+](=O)([O-])N3CCN([S+](=O)([O-])c4c(F)cccc4F)CC3)ccc21	inactive
N#Cc1cnc(NS(=O)(=O)c2ccc(NC(=O)Cc3ccc(Cl)c(Cl)c3)cc2)s1	25.2 µM (active)
O=c1[nH]c(CN2CCOCC2)nc2sc3c(c12)CCCC3	inactive
Cc1ccc(CN(C)c2ccc(N3CCN(C)CC3)cc2)cc1	inactive
O=C(OCC#CCSc1nnc(-c2cccc3ccccc23)o1)c1ccncc1	inactive
C/C(=C\c1cccc(C(F)(F)F)c1)C1Nc2cccc3cccc(c23)N1	inactive
CNc1oc(-c2c[nH]c3ccccc23)nc1C#N	11.3 µM (active)
COc1ccc(-c2nc3ccccc3c(=O)n2Cc2ccco2)cc1COc1ccc(NC(C)=O)cc1	20.1 µM (active)
Cc1ccc(S(=O)(=O)Nc2cc(C(F)(F)F)ccc2C(=O)Nc2nc(-c3ccccc3)cs2)cc1	0.355 µM (active)
CN(C)[C@H]1CCN(c2cccc(Nc3nn4c(=O)c5ccccc5nc4s3)c2)C1	inactive

Target: Aldehyde dehydrogenase, mitochondrial (Homo sapiens) (UniProt P05091)
Assay: qHTS for Inhibitors of the Aldehyde Dehydrogenase Family (ALDH2) Primary screen (AID 2061308); also: nearly all actives have a fitted effect of over 55% in size
Settings: ALDH2 enzyme inhibition qHTS, 1536-well; series mostly up to 56 µM

Structure (SMILES)	Potency
Cc1ccc(OCCn2c3c(c4ccccc42)CN(C(=O)C2CCCCC2)CC3)cc1	inactive
Cc1cc(-c2nnc3n2CCCCC3)c(C)n1-c1cccc2ccccc12	inactive
Nc1nccc(-c2c(-c3ccc(F)cc3)ncn2C2CCCCC2)n1	inactive
Cc1csc(CN(C)c2ncnc3ccc(-c4ccc5c(c4)OCO5)cc23)n1	inactive
N#Cc1c(-c2ccc(Br)cc2)no[n+]1[O-]	7.94 µM (active)
c1csc(CNc2ccc(N3CCOCC3)cc2)c1	inactive
CCCCN1C(=O)c2ccccc2NC1c1ccc(OC)c(COc2ccc(NC(C)=O)cc2)c1 (stereo not given)	inactive
C=C1[C@@H](OC(C)=O)CC[C@@]2(C)[C@@H](OC(C)=O)[C@H](OC(C)=O)C3=C(C)C[C@H](OC(=O)C(C)CC)[C@@H]([C@@H](OC(C)=O)[C@H]12)C3(C)C (stereo not given in full)	2.51 µM (active)
O=C([C@@H]1CCCN(c2ccc3[nH]c(C4(n5cc(Cl)cn5)CC4)nc3n2)C1)N1CCCC1	inactive
CC(C)(Nc1nc(-c2ccccc2C(F)(F)F)nc2ccccc12)c1ccc(-c2cccc(C(F)(F)F)c2)cc1	inactive
COc1ccc(C2Oc3ccccc3C(=O)N2Cc2ccccc2)cc1COc1ccc(NC(C)=O)cc1 (stereo not given)	inactive
COc1ccc(C2Nc3ccccc3C(=O)N2Cc2ccc(CNC(=O)CO)cc2)cc1COc1ccc(NC(C)=O)cc1 (stereo not given)	inactive
Cc1ccc(CN(C)c2ncnc3ccc(-c4ccc(C#N)n4C)cc23)o1	inactive
Cc1ccc2nc3sc(C(=O)N4CCCCC4)cc3cc2c1	inactive
c1nc(NCC2CC2)c2cc(-c3ccc4c(c3)OCO4)ccc2n1	inactive
O=C1Nc2ccccc2/C1=C/c1cccc(C(=O)O)c1	inactive
COc1ccc(C2Nc3ccccc3C(=O)N2Cc2ccncc2)cc1COc1ccc(NC(C)=O)cc1 (stereo not given)	inactive
COc1ccc(C2Nc3ccccc3C(=O)N2Cc2ccc(-c3ccccc3)cc2)cc1COc1ccc(NC(C)=O)cc1 (stereo not given)	inactive
COc1ccc(C2=Nn3c(nnc3-c3ccccc3OC)SC2)cc1	inactive
Cc1ccc(-c2cnn(CC(=O)NCCc3ccccc3)c(=O)c2)cc1	inactive

Structure (SMILES)	Potency
Cc1ccc(N[S+](=O)([O-])c2cc3c(cc2Cl)NC(=O)CO3)cc1Br	inactive
CN(C)c1ccc(C(=O)NCC(=O)OC(C(=O)Nc2cc(C(F)(F)F)ccc2Cl)c2ccccc2)cc1 (stereo not given)	inactive
Nc1ccc(Nc2cc(O)c3ncccc3c2)cc1	inactive
CC(=O)Nc1sc2c(c1-c1nc3ccccc3s1)CN(C(C)C)C2	inactive
Cc1ccc(NC(=O)CN2C(=O)N/C(=C\c3cccn3-c3ccc(C(=O)O)cc3)C2=O)cc1	inactive
NC(=O)C1CCN(c2nccc(-c3ccc4c(c3)OCCCO4)n2)CC1	inactive
NC(=O)C1CCN(c2nc(-c3cc4ccccc4o3)cs2)CC1	inactive
CNC(=O)C1CCN(c2nc(-c3ccc(Br)cc3)cs2)CC1	inactive
N#Cc1cccnc1SC1=NS(=O)(=O)c2ccccc21	3.16 µM (active)
N#Cc1nc(Nc2ccccc2)nc(NC2CCCCC2)n1	inactive
CN1C(=O)Cc2cc([S+](=O)([O-])N3CCN([S+](=O)([O-])c4c(F)cccc4F)CC3)ccc21	inactive
N#Cc1cnc(NS(=O)(=O)c2ccc(NC(=O)Cc3ccc(Cl)c(Cl)c3)cc2)s1	inactive
O=c1[nH]c(CN2CCOCC2)nc2sc3c(c12)CCCC3	inactive
Cc1ccc(CN(C)c2ccc(N3CCN(C)CC3)cc2)cc1	10 µM (active)
O=C(OCC#CCSc1nnc(-c2cccc3ccccc23)o1)c1ccncc1	inactive
C/C(=C\c1cccc(C(F)(F)F)c1)C1Nc2cccc3cccc(c23)N1	inactive
CNc1oc(-c2c[nH]c3ccccc23)nc1C#N	inactive
COc1ccc(-c2nc3ccccc3c(=O)n2Cc2ccco2)cc1COc1ccc(NC(C)=O)cc1	inactive
Cc1ccc(S(=O)(=O)Nc2cc(C(F)(F)F)ccc2C(=O)Nc2nc(-c3ccccc3)cs2)cc1	inactive
CN(C)[C@H]1CCN(c2cccc(Nc3nn4c(=O)c5ccccc5nc4s3)c2)C1	inactive

— PubChem BioAssay (NCATS)
